# Screening results: PubChem BioAssay, Broad Institute
# Vaccinia stage = blocks a specific stage of Vaccinia orthopoxvirus infection | Vaccinia-infected cells, mCherry/Venus stage reporter fluorescence; hits give low values | AID 1053133 | activity change (mCherry), % (test concentration not listed) | 89,000 compounds, 0.01% hits; in the data active means activity change below about -37%, passing the limit was not always enough; tested in A549 cells
# * hit, by the source's call. These entries were drawn from the full list.
SMILES,Vaccinia stage
C[C@H]1CN([C@@H](C)CO)C(=O)c2cc(NS(C)(=O)=O)ccc2O[C@H]1CN(C)Cc1ccc2c(c1)OCO2,2
Cc1noc(C)c1NC(=O)Nc1ccc2c(c1)C(=O)N([C@@H](C)CO)C[C@@H](C)[C@@H](CN(C)S(=O)(=O)c1ccccc1)OCCCC[C@@H](C)O2,33
C[C@@H]1CN([C@@H](C)CO)C(=O)c2cc(C3=CCCCC3)cnc2O[C@H]1CN(C)Cc1ccncc1,-7
C/C=C/c1cnc2c(c1)C(=O)N([C@@H](C)CO)C[C@@H](C)[C@H](CN(C)C(=O)NC1CCCCC1)O2,21
C[C@H](CO)N1C[C@H](C)[C@@H](CN(C)C(=O)c2ccccc2)Oc2cc(C#CC3(O)CCCC3)ccc2S1(=O)=O,11
O=C(Nc1ccc(C(F)(F)F)cc1)Nc1ccc2c(c1)[C@H]1C[C@H](CC(=O)N3CCc4ccccc4C3)O[C@@H](CO)[C@H]1O2,-15
COCC#Cc1cnc2c(c1)C(=O)N([C@H](C)CO)C[C@H](C)[C@@H](CN(C)C(=O)C1CCC1)O2,10
COc1ccccc1-c1cnc2c(c1)C(=O)N([C@H](C)CO)C[C@@H](C)[C@@H](CN(C)Cc1cncnc1)O2,11
COc1ccccc1-c1ccc2c(c1)[C@@H]1[C@@H](CCN1C(=O)C1CCOCC1)[C@H](CO)N2,-2
CC(C)C#Cc1ccc([C@H]2[C@H]3CN(S(=O)(=O)c4ccccc4)CC(=O)N3[C@H]2CO)cc1,-32
COc1ccc2c3c(n(C)c2c1)[C@H](CO)N(C)CC31CN(C(=O)CN2CCOCC2)C1,27
C[C@H](CO)N1C[C@H](C)[C@H](CN(C)Cc2ccncc2)Oc2ncccc2C1=O,8
C[C@@H]1CN([C@@H](C)CO)C(=O)c2cc(C#Cc3ccccn3)cnc2O[C@@H]1CN(C)Cc1ccncc1,20
CCC(=O)N(C)C[C@H]1Oc2ncc(-c3ccc(C#N)cc3)cc2C(=O)N([C@H](C)CO)C[C@H]1C,18
O=C(NCC[C@H]1CC[C@@H](NC(=O)C2CCCC2)[C@@H](CO)O1)c1ccc(F)cc1,-4
C[C@@H]1CCCCO[C@@H](CN(C)C(=O)Cc2ccccc2)[C@H](C)CN([C@@H](C)CO)C(=O)c2cc(NC(=O)CCCN(C)C)ccc2O1,10
CNC(=O)C[C@@H]1CC[C@H]2[C@H](COc3ccc(NC(=O)c4cccc(F)c4)cc3C(=O)N2C)O1,-11
Cc1noc(C)c1NC(=O)N(C)C[C@H]1OCCCC[C@H](C)Oc2ccc(NC(=O)CCC(F)(F)F)cc2C(=O)N([C@@H](C)CO)C[C@H]1C,17
CCC(=O)N1CC(=O)N2[C@H](CO)[C@@H](c3ccc(C#Cc4cccnc4)cc3)[C@H]2C1,-1
OC[C@@H]1Nc2ccc(-c3ccccc3)cc2[C@H]2[C@@H]1CCN2Cc1ccc(F)cc1,-27
CN1[C@@H]2c3cccc(=O)n3C[C@@H]2[C@@H](CO)[C@@H]1C(=O)NCC1CCCCC1,-3
C[C@@H]1CN([C@H](C)CO)C(=O)c2cc(NS(C)(=O)=O)ccc2O[C@@H]1CN(C)Cc1ccc(-c2ccccc2)cc1,-15
CS(=O)(=O)Nc1ccc2c(c1)[C@@H]1C[C@H](CC(=O)NCC(F)(F)F)O[C@@H](CO)[C@@H]1O2,4
C[C@@H]1CCCCO[C@@H](CN(C)Cc2ccc(Cl)c(Cl)c2)[C@@H](C)CN([C@H](C)CO)C(=O)c2cc(NC(=O)C3CCCCC3)ccc2O1,-10
COc1ccc(NC(=O)N[C@H]2CC[C@@H](CCNC(=O)CCN3CCCCC3)O[C@H]2CO)cc1,12
CCO[C@H]1OC(C(=O)NCc2ccccc2)=C[C@@H](c2csc3ccccc23)[C@@H]1CCCO,-5
O=C(Nc1ccccc1)N1CCCCN2[C@H](CO)[C@H](c3ccc(-c4ccncc4)cc3)[C@H]2C1,29
COc1ccc(S(=O)(=O)N[C@H]2C=C[C@H](CC(=O)N3CCc4ccccc4C3)O[C@H]2CO)cc1,-18
COC(=O)C[C@H]1CC[C@H]2[C@@H](COc3ccc(NC(=O)Nc4cccc(C)c4)cc3C(=O)N2C)O1,0
C[C@@H]1CCCCO[C@@H](CN(C)C(=O)Nc2ccc(F)cc2)[C@@H](C)CN([C@H](C)CO)C(=O)c2cc(NC(=O)CCCN(C)C)ccc2O1,9
